PubChem BioAssay (NCI)
This is part of a sample that, as a whole, favours compounds with a hit. Of some 83,000 tested, about 20% had one in any assay.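 96-well plates, one dose, 48 hours. Percent growth reported; active if below 10.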 Values without a mark were called inactive. Activity calls are given as the source filed them. *1 amine or outer side, *2 acyl side, *3 side chain or, on linkers, in order; H or OH if unused. Where a SMILES comes first, the peptide text is derived from it. [ ]: non-standard residue; d: D form. The star is where a group is joined. X5 = CCC(=O)CC1CC(C)CC(C(=O)[*:2])N1[*:1]; X4 = CCCCCCCCC(C)C(=O)*; Aib = CC(C)(N)C(=O)O; X6 = CC(CN(C)CCO)N*

Assays:
Experiment in all cases: NCI-60 one-dose screen, 48 h (100 = growth as untreated, 0 = no growth, -100 = all killed)
HCT-15 colon = conditions: 10 µM unless noted
HT29 colon = conditions: 10 µM unless noted
SNB-75 CNS = conditions: 10 µM unless noted
SNB-19 CNS = conditions: 10 µM unless noted
U251 CNS = conditions: 10 µM unless noted
PC-3 prostate = conditions: 10 µM unless noted
SK-MEL-5 melanoma = conditions: 10 µM unless noted
UACC-62 melanoma = conditions: 10 µM unless noted
LOX IMVI melanoma = conditions: 10 µM
SK-MEL-2 melanoma = conditions: 10 µM unless noted
EKVX NSCLC = conditions: 10 µM unless noted
SN12C renal = conditions: 10 µM unless noted
UO-31 renal = conditions: 10 µM unless noted
TK-10 renal = conditions: 10 µM unless noted
ACHN renal = conditions: 10 µM unless noted
CAKI-1 renal = conditions: 10 µM unless noted
A498 renal = conditions: 10 µM unless noted
CCRF-CEM leukemia = conditions: 10 µM unless noted
MOLT-4 leukemia = conditions: 10 µM unless noted
SK-MEL-28 melanoma = conditions: 10 µM unless noted

Row | Compound | growth (HCT-15 colon) | growth (HT29 colon) | growth (SNB-75 CNS) | growth (SNB-19 CNS) | growth (U251 CNS) | growth (PC-3 prostate) | growth (SK-MEL-5 melanoma) | growth (UACC-62 melanoma) | growth (LOX IMVI melanoma) | growth (SK-MEL-2 melanoma) | growth (EKVX NSCLC) | growth (SN12C renal) | growth (UO-31 renal) | growth (TK-10 renal) | growth (ACHN renal) | growth (CAKI-1 renal) | growth (A498 renal) | growth (CCRF-CEM leukemia) | growth (MOLT-4 leukemia) | growth (SK-MEL-28 melanoma)
1 | C/C=C/c1cc2c(c(=O)o1)C(=O)[C@@H](O)[C@H](C)O2 | -25.4% (active) | 13% | -23.4% (active) | 94.9% | 40.4% | 11.3% | 95.2% | 80.5% | 25.2% | 72.9% | 95% | 97.6% | 0.0978% (active) | 5.77% (active) | 26.3% | 43.3% | 125% | -17.5% (active) | 43.6% | 
2 | Cc1cc2cccnc2c2ncccc12 | 37% | 19.7% | 2.75% (active) | 34.1% | 17.2% | 47.3% | 3.03% (active) | 0.859% (active) | 14.8% |  | 40.2% | 22.4% | 27% | 11.9% | 18.2% | 12.6% | 23.6% | -11.8% (active) | 5.73% (active) | 32.2%
3 | O=[N+]([O-])c1cc(-c2ccccc2)c(O)c([N+](=O)[O-])c1 | 79.4% | 92.4% | 74.3% | 68.2% | 84.2% | 78.3% | 29.2% | 32% | 82.9% | 75.2% |  | 73.7% |  | 89.2% | 87.7% |  | 82.3% | 16.3% | 71.9% | 66.2%
4 | Cc1ccc(/C=C2\CNC/C(=C\c3ccc(C)cc3)C2=O)cc1 | -33.8% (active) | -35.8% (active) | 29% | -52.6% (active) | -63.4% (active) | 6.55% (active) | -96.7% (active) | -89% (active) | -69.2% (active) | 61% | -67.4% (active) | -61.3% (active) | -81.2% (active) | 16.9% | -82.5% (active) | -44.1% (active) |  | -3.56% (active) | -11.4% (active) | 
5 | CCCCCCCCC(C)C(=O)N1CCCC1C(=O)N1C(CC(=O)CC)CC(C)CC1C(=O)NC(C)C(=O)NC(C)(C)C(=O)NC(C)(C)C(=O)NC(C(=O)NC(C)C(=O)NC(C)(C)C(=O)NC(C)(C)C(=O)NC(C)CN(C)CCO)C(C)CC (centres undefined) (X4-P[X5]A[Aib][Aib]IA[Aib][Aib]-X6; configuration not given here) | -70.8% (active) | -84.2% (active) | -23.8% (active) | 1.03% (active) | -67.3% (active) | -7.35% (active) | -85.3% (active) | -66.1% (active) | -69.5% (active) | -34% (active) | -25.3% (active) | -78.5% (active) | -48.1% (active) | -50.5% (active) | -54.5% (active) | 7.86% (active) |  | -33.3% (active) | -40.9% (active) | 
6 | CCCCCCN(CCCCCC)CCCNc1nccc2ccccc12 | 17% | -11.6% (active) | 33.5% | 20.3% | 9.66% (active) | 20.4% | -91.3% (active) | 21.8% | -39.3% (active) |  |  | 18.7% | 15.2% | 39.8% | 19.2% | 21.4% |  | 12.4% | 11.8% | 13.1%
7 | O=C(C[P+](c1ccccc1)(c1ccccc1)c1ccccc1)c1ccccc1 | 97.5% | 87.4% | 83.6% | 94.4% | 96.7% | 74.7% | 104% | 79.5% | 70.6% |  | 88.5% | 87.9% | 71.8% | 94.4% | 94.3% | 84.5% | 79.8% | 90.5% | 92.3% | 109%
8 | CN(C)c1ccc(/C=C/c2cc[n+](C)c(/C=C/c3ccc(N(C)C)cc3)c2)cc1 | 19.5% | -7.82% (active) | 22.3% | 27% | 15.3% | 3.98% (active) | -95.6% (active) | 12.3% | 12.3% |  |  | 13.5% | -11.4% (active) | 0.183% (active) | 14.6% |  | -10.3% (active) | 6.95% (active) | -26.5% (active) | 20.6%
9 | COC1=CC(=O)c2c(O)c3c(c(O)c2C1=O)CC(C)(O)OC3 (centres undefined) | 0.909% (active) | -10.8% (active) | 41.8% | 7.01% (active) | 17.3% | 8.93% (active) | -92.4% (active) | -14.2% (active) | 11.4% | -6.4% (active) | 23.2% | 34.7% | 33.8% | 66.1% | 27.6% | 34.4% | 68.3% | 19.5% | 14.5% | 
10 | CCOc1ccc2c(c1)/C(=C\C=C\C1CC(C)C3CC(OCC)CCC3N1CC)CC(C)N2CC (centres undefined) | 17.8% | -33.4% (active) | -0.249% (active) | 22.2% | 6.59% (active) | 3.32% (active) | -86.3% (active) | 32.5% | 16.3% | -54.6% (active) |  | 6.7% (active) | 0.241% (active) |  | 12% | 17.9% | 15% | -40.3% (active) | -42.5% (active) | 22.8%
11 | c1csc(-c2[nH]nc3c2CCc2ccccc2-3)c1 | 30.7% | 92.4% | 55.6% | 70.3% | 78.1% | 81.7% | 84.8% | 90% | 97.5% |  |  | 93.5% | 53.8% | 27.8% | 82.3% | 79% | 77.7% | 98.1% | 69.6% | 104%
12 | COc1cc2c(c(OC)c1OC)-c1ccc(NCc3ccccc3)c(=O)cc1[C@@H](NC(C)=O)CC2 | 11.5% | -8.12% (active) | 32.9% | 64.2% | 19% | 21.8% | -25% (active) | 24.9% | 21.2% |  |  | 20.3% | 34.4% | 26% | 28.8% | 28.8% | -17.3% (active) | 10.1% | 3.29% (active) | 42.2%
13 | CCCCCCCCCCCCSC(=N)N | -21.4% (active) | -64.4% (active) | 8.5% (active) | 69% | -10.1% (active) | 33% | 38.5% | 107% | -70.8% (active) |  |  | 51.3% | -27.2% (active) | 87.4% | -12.6% (active) | -7.66% (active) | 80.8% | -22.8% (active) | -37.1% (active) | 52.7%
14 | O=Nc1ccc2ccccc2c1O | 66.5% | 46.8% | 120% | 97.6% | 55.9% | 44.9% | 47.6% | 27.1% | 7.44% (active) |  | 64.1% | 42.4% | 79.8% | 9.55% (active) | 69.1% | 78.1% | 95.3% | 64.5% | 91.2% | 83.8%
15 | Cc1cc(C(=C2C=CC(=Nc3ccccc3)C=C2)c2ccc(Nc3ccccc3)cc2)ccc1N | -31.7% (active) | -75.4% (active) | -74.6% (active) | -55.4% (active) | -97.4% (active) | -60.4% (active) | -95.9% (active) | -65.6% (active) | -93.8% (active) |  | -42.7% (active) | -63.5% (active) | -67.4% (active) | -64.7% (active) | -89.8% (active) | -56.6% (active) | -78.8% (active) | 3.34% (active) | 22.2% | -82.3% (active)
16 | CN=C(N)N/N=C(\c1ccccc1)c1ccc(Br)cc1 | 12.4% | -7.67% (active) | 9.3% (active) | 62.2% | -9.13% (active) | 12.6% | -36.7% (active) | 33.8% | 0.411% (active) |  |  | 16.2% | 0.0982% (active) | 21.6% | 21.5% | 0.888% (active) | -19.2% (active) | 2.24% (active) | -14% (active) | 48%
17 | CCC(C)(O)Cc1ccc(Cl)cc1 (centres undefined) | 103% | 103% | 88.2% | 102% | 101% | 94.5% | 91.6% | 101% | 103% |  | 111% |  | 94.2% | 97.6% | 111% | 101% | 89.5% | 105% | 98.4% | 112%
